# Reference: PMC4336329 (PLoS ONE, 2015)
# In all, about 310,000 compounds went through this assay and about 2,200 (0.71%) showed an effect of 50% or more. Effects have a minus sign here. The sample holds strong results, similar compounds and a random draw of the others, so the mix is not that of the screen.
# Biological target: human ether-à-go-go-related gene (hERG) potassium channel (human, UniProt Q12809)
# Test: primary screen, population patch clamp on CHO cells stably expressing hERG; higher = less effect of the substance
# human ether-à-go-go-related gene (hERG) potassium channel, sequence (Q12809 whole entry, looked up): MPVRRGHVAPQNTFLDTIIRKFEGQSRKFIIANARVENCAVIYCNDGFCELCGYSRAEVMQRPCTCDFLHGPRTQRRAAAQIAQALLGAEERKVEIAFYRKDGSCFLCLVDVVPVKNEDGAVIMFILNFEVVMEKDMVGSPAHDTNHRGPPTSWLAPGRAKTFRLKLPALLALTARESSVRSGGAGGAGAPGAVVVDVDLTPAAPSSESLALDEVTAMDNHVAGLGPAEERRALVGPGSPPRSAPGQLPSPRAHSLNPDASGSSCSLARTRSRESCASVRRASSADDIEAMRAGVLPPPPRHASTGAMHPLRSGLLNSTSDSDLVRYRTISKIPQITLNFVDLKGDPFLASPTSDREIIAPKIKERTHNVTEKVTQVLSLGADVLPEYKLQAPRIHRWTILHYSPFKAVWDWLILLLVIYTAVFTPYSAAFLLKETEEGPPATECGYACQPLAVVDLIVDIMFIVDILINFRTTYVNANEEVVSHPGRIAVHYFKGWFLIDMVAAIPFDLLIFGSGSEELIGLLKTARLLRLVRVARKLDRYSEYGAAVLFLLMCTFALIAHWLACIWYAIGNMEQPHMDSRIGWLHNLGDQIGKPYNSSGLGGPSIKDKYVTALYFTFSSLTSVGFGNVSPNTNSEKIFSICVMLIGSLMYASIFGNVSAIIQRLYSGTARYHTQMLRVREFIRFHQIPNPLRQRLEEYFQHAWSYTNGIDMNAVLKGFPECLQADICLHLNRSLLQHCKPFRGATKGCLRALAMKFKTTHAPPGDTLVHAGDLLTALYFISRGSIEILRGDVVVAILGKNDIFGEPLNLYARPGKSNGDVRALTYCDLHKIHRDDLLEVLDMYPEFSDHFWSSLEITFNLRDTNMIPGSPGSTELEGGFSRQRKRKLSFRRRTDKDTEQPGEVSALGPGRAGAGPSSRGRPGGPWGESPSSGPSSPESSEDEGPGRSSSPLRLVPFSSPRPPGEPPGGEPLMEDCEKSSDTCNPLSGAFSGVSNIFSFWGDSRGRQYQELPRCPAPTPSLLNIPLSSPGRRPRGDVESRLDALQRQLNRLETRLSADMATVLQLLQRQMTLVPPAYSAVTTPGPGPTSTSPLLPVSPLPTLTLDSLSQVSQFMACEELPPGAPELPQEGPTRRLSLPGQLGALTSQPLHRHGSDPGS
row,SMILES,"hERG current change (%, negative = inhibition) at 1uM [%]"
1,CCOc1ccc(CCNC(=O)CN2CCN(Cc3ccccc3F)C2=O)cc1OCC,-0.385
2,COc1cccc(OC)c1OCCCCN1CCCCC1.O=C(O)C(=O)O,9.21
3,Cc1nc2ncnn2c(C)c1CCC(=O)N1CCc2ccccc2C1,-19.5
4,CCCCCc1nc2c(c3c1CCCC3)CCCC2,-51.7
5,COc1ccc(/C=C/CN2CCN(CC(C)C)C(CCO)C2)cc1 (stereo not drawn),-0.433
6,CCN(CC)CCCN(C(=O)c1ccco1)c1nc(-c2ccc(C)cc2)cs1.Cl,-90.2
7,CC(NC(=O)c1ccccc1F)C(=O)O (stereo not drawn),16.8
8,CCNS(=O)(=O)c1ccc(CCC(=O)N2CCN(c3cc(Cl)ccc3C)CC2)cc1,12.4
9,O=C(C1CC1)N1CCN(c2ccnc3cc(Cl)ccc23)CC1,-31.6
10,O=C(O)C(=O)O.O=[N+]([O-])c1ccc(S(=O)(=O)N2CCN(Cc3ccco3)CC2)cc1,18.9
11,Clc1ccc2nc(C3CCN(Cc4ccccc4)CC3)[nH]c2c1,-73.7
12,Cc1cc(C)nc(SCc2nnc(SCc3ccc([N+](=O)[O-])cc3)n2Cc2ccco2)n1,-57.5
13,CN1C(=O)N(c2nnc(C(C)(C)C)s2)C(=O)C1c1ccccc1 (stereo not drawn),14.2
14,CCOC(=O)N1CCc2c(sc(NC(=O)CN3CCOCC3)c2C(=O)Nc2ccccc2)C1,-31.9
15,CCOC(=O)COc1ccc(S(=O)(=O)NCc2ccncc2)cc1,8.78
16,Cc1ccc(NC(=S)c2nc3ccccc3[nH]2)c(C)c1,14.6
17,O=C(NN1C(=O)c2ccccc2NC1c1ccc([N+](=O)[O-])o1)c1ccc(Br)cc1 (stereo not drawn),-27.2
18,Cc1nc2sccn2c(=O)c1CCN1CCC(=C(c2ccc(F)cc2)c2ccc(F)cc2)CC1,-65
19,COc1cccc(NC(=O)Nc2cccc(C(=O)O)c2)c1,16.4
20,COc1ccc(CCNC(=O)C2CCN(C(=O)c3ccc(OC)c(OC)c3)CC2)cc1,13.3
21,O=C(CCN1CCN(c2ccccc2)CC1)N/N=C/c1ccc([N+](=O)[O-])o1,-58.5

row,SMILES,"hERG current change (%, negative = inhibition) at 1uM [%]"
1,O=C(CN1CCCC1)Nc1ccccc1C(=O)c1ccccc1,10.5
2,O=C(NC1CCCCC1)NC1CCN(S(=O)(=O)c2ccc3c(c2)OCCO3)CC1,9.08
3,CCOC(=O)Nc1ccc2c(c1)Nc1ccccc1S2,9.07
4,O=c1c2ccccc2c(C=NCCO)c(O)n1-c1ccccc1,11
5,CCn1cc(CN2CCC(n3nccc3NC(=O)c3cccc(F)c3)CC2)cn1,6.11
6,COc1ccc(NS(=O)(=O)c2cccc(C(=O)N3CCCC(C)C3)c2)cc1 (stereo not drawn),3.3
7,Cc1c(C(=O)N(C)Cc2ccccc2)oc2ccc(S(=O)(=O)N3CCCC3)cc12,-0.449
8,OCC1(Cc2ccccc2)CCN(CCCC2CCCC2)CC1,-79
9,O=C1CCCc2oc3c(cc(NS(=O)(=O)c4ccc5c6c(cccc46)C(=O)N5)c4ccccc43)c21,-6.54
10,CCN1CCN(C(=S)c2ccc(SC)cc2)CC1,-18
11,O=C(C1CCN(C2CC(=O)N(c3ccc(Cl)cc3)C2=O)CC1)N1CCOCC1 (stereo not drawn),2.01
12,CCOc1ccc(CN2CCN(Cc3[nH]c4ccccc4c3C)CC2CCO)cc1 (stereo not drawn),-75.2
13,COc1cc(Cl)c(CN2CCCC(CO)(Cc3ccccc3)C2)cc1OC (stereo not drawn),-2.72
14,O=C(COC(=O)CC(c1ccccc1)c1ccccc1)Nc1ccc(F)c(F)c1,1.93
15,Cn1c(N)c(C(=O)COC(=O)c2ccccc2NCc2ccco2)c(=O)n(C)c1=O,9.3
16,Cc1ccc(C(=O)NC2CC3CCCC(C2)N3Cc2ccccc2)cc1 (stereo not drawn),-6.55
17,Cc1ccc(-n2ccnc(SCC(=O)NC3CCCCC3)c2=O)cc1F,14.5
18,CCC(=O)N1CCN(c2nc(-c3ccc(Cl)cc3)cs2)CC1,9.84
19,CCN(CC)CCOc1nnc(-c2ccc(C)cc2)c2ccccc12,-58.4
20,N=c1c(C(=O)NC2CCCC2)cc2c(=O)n3ccccc3nc2n1CCCN1CCOCC1,-63.7
21,O=C(CSc1nncn1-c1ccccc1)Nc1cc(Cl)cc(Cl)c1,5.88

row,SMILES,"hERG current change (%, negative = inhibition) at 1uM [%]"
1,CC(C)[C@H](NC(=O)N1CC(=O)Nc2ccccc21)C(=O)Nc1nccs1,24.4
2,O=C(O)C1=C(OCc2ccc(F)c(F)c2)C(=O)NCC1,13.4
3,Cc1ccc2c(Cl)c(C(=O)NC3CC3)sc2c1,9.87
4,CCN1CCN(c2nc3c(c(=O)[nH]c(=O)n3C)n2CCCc2ccccc2)CC1,-81.5
5,CC(CCc1ccc(O)cc1)NCCc1ccc(O)c(O)c1.Cl (stereo not drawn),2.55
6,CC1(C)Cc2c(c(=S)nc(-c3ccccc3)n2CCN2CCOCC2)CO1,6.74
7,C/C=C/c1ccc(OCCCCNCc2ccco2)c(OC)c1.O=C(O)C(=O)O,-62.6
8,C/C=C(\C)CN1CCC(Oc2cc(C(=O)NC3CC3)ccc2OC)CC1,-59.9
9,COc1ccc(Cl)cc1C(=O)NC(=S)Nc1ccccc1N1CCOCC1,9.75
10,CN(c1ccc(OCC(=O)NCc2cccnc2)cc1)S(=O)(=O)c1ccc(Cl)cc1,-4.28
11,CC(=O)Nc1ccc2c(c1)nc(CCN1CCC(C)CC1)n2C,12.4
12,O=c1c2c3c(sc2n(CCN2CCOCC2)c(=O)n1Cc1ccco1)CCCCC3,-9.12
13,O=C(Cn1nc(-c2ccccc2)ccc1=O)Nc1ccc(-n2cnnn2)cc1,9.23
14,C[N+](C)(C)CCCCCCCCCC[N+](C)(C)C.[Br-],7.97
15,CCN(C1CCCCC1)S(=O)(=O)CCNC(=O)c1ccccc1,2.25
16,CCC(=O)n1nc(-c2ccc(Cl)cc2)nc1NCc1ccccc1,8.9
17,CCN(CC)Cc1ccccc1Sc1ccccc1.O=C(O)/C=C\C(=O)O,-6.63
18,Cc1nc2sccn2c(=O)c1CCN1CCC(=C(c2ccccc2)c2ccc(F)cc2)CC1,-78.8
19,O=C(CN1CCN(C(=O)c2ccccc2)CC1)Nc1ccc(Br)cn1,-72.1
20,CN(C)CCCOC(=O)c1cc2ccccc2o1.Cl,13
21,O=C(COc1ccc(-n2ccnc2)cc1)Nc1cccc(Cl)c1,-3.13

row,SMILES,"hERG current change (%, negative = inhibition) at 1uM [%]"
1,O=C(CCc1ccccc1)Nc1ccnn1C1CCN(Cc2ccc(OCCO)cc2)CC1,-9.11
2,CCOc1cc(/C=C2\C(=O)ON=C2c2ccccc2)ccc1OC,17.4
3,Cc1ccc(CN(c2ccc(C(=O)NCc3cccnc3)cc2)S(C)(=O)=O)cc1,1.51
4,CCc1noc(C)c1C(=O)Nc1sc(C(=O)N(C)C)c(C)c1C(=O)OC,-6.16
5,O=C(NCCc1ccc(Cl)cc1)/C(=C/c1cccnc1)NC(=O)c1ccccc1,-53.8
6,COC(=O)c1cc2sccc2n1CC(=O)Nc1ccc(OC)c(OC)c1OC,9.49
7,COCCOc1ccc(C(F)(F)F)cc1NC(=O)c1ccccc1,-2.95
8,CC(=O)c1ccc(N2CCCCCC2)c(F)c1,0.156
9,Cc1cc(OCCN2CCCCCC2)ccc1[N+](=O)[O-].O=C(O)C(=O)O,-12.8
10,COc1cc2c(cc1OC)CN(CC(=O)Nc1ccc3c(c1)OCO3)CC2,14.5
11,Cc1ccc(-n2c(-c3ccccc3)c[n+]3c2CCC3)cc1.[Br-],-2.23
12,COc1ccc(-c2cc3ccc(OCC(=O)NCC4CCC(C(=O)O)CC4)cc3oc2=O)cc1 (stereo not drawn),5.49
13,COc1cccc(CN2CCC(C(=O)N3CCN(c4ccccc4F)CC3)CC2)c1,-20.8
14,Cc1ccc2sc(NNC(=O)c3ccc4c(c3)OCCO4)nc2c1C,8.2
15,COc1ccc(Cl)cc1NC(=O)[C@@]1(CC(=O)O)CC(/C=C/c2ccccc2)=NO1,12.8
16,OCC1(Cc2cccc(C(F)(F)F)c2)CCN(Cc2cc(F)cc(F)c2)CC1,4.2
17,COCCCNC(=O)c1cc2c(=O)n3cccc(C)c3nc2n(C(C)C)c1=N,-46.1
18,Cc1ccc(Nc2nc(N)nc(CN3CCN(Cc4ccccc4)CC3)n2)cc1Cl,-24.5
19,C[C@H]1CN=C2N(CCNC(=O)CCC3CCCCC3)[C@H](Cc3ccc(O)cc3)CN21,14.3
20,Nc1cccc(Oc2ccc([N+](=O)[O-])cc2)c1,7.1
21,c1ccc(N2CCN(c3nc(-c4ccccn4)nc4ccccc34)CC2)cc1,-26.9
